Assay [1] can be described thus: rapamycin-like changes in RPL19A-GFP expression – cell-based, S. cerevisiae, multiplex flow cytometry, primary screen (AID 1862; in the data active = percent of DMSO control GFP below about 86%;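 also: lower values mimic rapamycin by blocking the RPL19A rise seen in DMSO cells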). Conditions: S. cerevisiae RPL19A-GFP strain, flow cytometry fluorescence, 3 h; at 10 µM; stronger effect = lower value.
Assay [2] is described as follows: TOR pathway GLN3 branch reporter MEP2-GFP changes – S. cerevisiae, multiplex flow cytometry, primary screen (AID 1867;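 active = GFP response, as percent of the DMSO control, above the screen-wide mean plus 3 SD, about 139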;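 also: median GFP channel fluorescence of barcode-gated MEP2-GFP cells measured by flow cytometry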). As to conditions: S. cerevisiae MEP2-GFP strain, 3 h, at 10 µM, stronger effect = higher value, 100% means same as DMSO wells. On the technique in general: In flow cytometry, cells or beads pass a laser one at a time.
Assay [3] in a line: TOR pathway RTG branch CIT2 reporter changes – S. cerevisiae, GFP fusion, multiplex flow cytometry, primary screen (AID 1870;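 active = percent response above a set limit, the screen-wide mean plus 3 SD, cut at about 130% in these data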;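 also: barcoded CIT2-GFP strain pooled with four other GFP strains with rapamycin as positive control; median GFP fluorescence per well over plate mean of DMSO wells so 100% = DMSO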). Conditions: S. cerevisiae CIT2-GFP expression, 3 h, at 10 µM, stronger effect = higher value.
Assay [4] can be described thus: TOR pathway LAP4-GFP level changes – S. cerevisiae, multiplex flow cytometry, primary screen (AID 1873;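 active = GFP signal, as percent of the solvent control, above the screen mean plus 3 SD, about 149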). As to conditions: S. cerevisiae LAP4-GFP expression, 3 h, at 10 µM, stronger effect = higher value.
A short description of assay [5]: yeast AGP1-GFP level changes, GLN3 branch – cell-based, multiplex flow cytometry, S. cerevisiae, primary screen (AID 1887;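 active = GFP signal above the screen-wide mean plus 3 SD, that is over about 124.5% of the solvent control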;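 also: AGP1-GFP fusion strain of S. cerevisiae within a five-strain barcoded multiplex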). Conditions: 3 h, at 10 µM, stronger effect = higher value.
Assay [6] can be described thus: reduced mouse 2C T cell binding to pMHC/ICAM-1 vesicles – MLPCN validation set, flow cytometry, LFA-1/ICAM-1 modulator project, pilot screen (AID 2523;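 active = response below a set limit, under 55% cells CD8-positive and vesicle-bound, and CD8 cells' 90th-percentile brightness under 279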;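 as to vesicle binding response: mean PE anti-B7-1 fluorescence of CD8+ cells relative to row control; 100% = QL9-loaded vesicles with DMSO vehicle in the same plate row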). As to conditions: 2C mouse CD8+ T cells, at 7 µM, stronger effect = lower value; double positive events: measured here: CD8+/vesicle+ event percentage.
The target in assay [7] is Integrin beta-1 (Homo sapiens) + Integrin alpha-4 (Homo sapiens) (UniProt P13612+P05556). Kind of assay: alpha4beta1 integrin LIBS antibody binding reduction – U937 cells, HUTS-21 mAb, flow cytometry, validation set, VLA-4 allosteric modulator project, pilot screen (AID 2674;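 active = inhibition above 50%, about 3 SD of the validation set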;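 also: antibody binding induced by the VLA-4 ligand LDV present at three times its Kd; 0% = LDV ligand with antibody and no compound and 100% = antibody without LDV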). As to conditions: HUTS-21 LIBS mAb binding, at 6.7 µM, stronger effect = higher value, binding induced by LDV ligand.

The nature of assay [8]: calorie-restriction mimetic ROS inhibitors, yeast – validation compound set, pilot screen (AID 2706;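 active = superoxide response below 65% of plate, a cut near 3 SD across the whole screen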;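 also: yeast exposed to compound for one week at 30 degrees C before staining; 100% = mean of all compound wells on the same plate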). As to conditions: S. cerevisiae aging, superoxide DHE fluorescence; at 10 µM; stronger effect = lower value.
Assay [9] concerns the target Beta-adrenergic receptor kinase 1 (Homo sapiens) (UniProt P25098). Kind of assay: GRK2 binders displacing RNA aptamer, biochemical, validation, human GRK2, bead flow cytometry (AID 488806;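 active = aptamer binding inhibition above 30%, about 3 SD of noise from non-fluorescent compounds; inactive = inhibition at or below 30%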). As to conditions: bead-bound GRK2, FAM-aptamer displacement, at 10 µM, stronger effect = higher value.
Assay [10] addresses Beta-2 adrenergic receptor (Homo sapiens) (UniProt P07550). Kind of assay: agonist-induced loss of surface beta2AR – cell-based, FAP fluorogen, flow cytometry, validation set, pilot screen (AID 504459;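 active = percent response above 42, roughly 3 SD of non-fluorescent test compounds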;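 also: agonist-driven loss of surface beta2AR via internalization measured by FAP dye flow cytometry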). Conditions: Am2.2-beta2AR cells, at 10 µM, stronger effect = higher value.
Assay [11] deals with AP-2 complex subunit beta (Homo sapiens) (UniProt P63010). Put plainly: beta-arrestin/AP2 interaction blockers – biochemical, validation set, GST-AP2 beads, flow cytometry, pilot screen (AID 504541;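 active = inhibition above 54%, about 3 SD of non-fluorescent compounds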;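 also: AP2 carries R879A mutation and is captured from E. coli lysate; bead-bound FITC arrestin peptide fluorescence measuring arrestin peptide binding to AP2; 0% = DMSO wells and 100% = excess unlabeled arrestin peptide control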). As to conditions: FITC arrestin peptide, at 10 µM, stronger effect = higher value, AP2 beta2 appendage fragment, R879A mutant.
The nature of assay [12]: cytosolic pH regulators acting via V-ATPase – S. cerevisiae, pHLuorin, HTS validation (AID 504600; in the data active = response above about 15%;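 also: plate controls were DMSO for no effect and reference compound for full effect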). Conditions: V-ATPase proton transport, at 10 µM, stronger effect = higher value.
Assay [13] has as its system anti-desmoglein-3 scFv antibody binding to human DSG3. Put plainly: blockers of pathogenic pemphigus antibody–desmoglein-3 binding – biochemical, validation compound set, bead-based, flow cytometry, pilot screen (AID 588368;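 active = binding below the plate cutoff, the plate median minus 3 SD, with a reading above zero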;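 also: signal is the median channel fluorescence of bead-bound GFP antibody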). Conditions: Protein G beads, DSG3-Fc, scFv-GFP binding, at 10 µM, stronger effect = lower value.
Assay [14] can be described thus: Nile Red efflux blockade in pump-expressing yeast – validation compound set, multiplex, phenotypic, pilot screen (AID 588506;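 active = efflux inhibition above 0.42, the validation set average plus 4 SD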;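 also: Nile Red retained in cells so higher fluorescence means more efflux inhibition; 0 = negative control wells and 1 = enniatin B 25 µM full block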). As to conditions: S. cerevisiae pump-expressing triplex, Nile Red efflux flow cytometry; at 10 µM; stronger effect = higher value; the pumps come from Candida albicans.
Assay [15] deals with ATP-binding cassette sub-family B member 6 (Homo sapiens) (UniProt Q9NP58). Kind of assay: blockers of ABCB6-driven porphyrin uptake – K562-ABCB6 cells, flow cytometry, validation set, pilot screen (AID 588550).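 Also: 0% = DMSO wells and 100% = benzethonium chloride 70 µM positive control.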 Conditions: K562-ABCB6 porphyrin accumulation, 1 h, at 10 µM, stronger effect = higher value.
Assay [16] can be described thus: AML differentiation inducers, ER-HoxA9 marrow cells – cell-based, GFP/MAC1 double positive, flow cytometry, validation set, primary screen (AID 588685;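 active = differentiation response of at least 50%, scaled between solvent and reference control, from cells with both markers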;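 also: compound exposure lasts four days before antibody staining and flow analysis; 0% = DMSO wells and 100% = 5 µM fulvestrant positive control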). As to conditions: stronger effect = higher value, normalized: vehicle 0, fulvestrant 100.

The values below come from PubChem BioAssay.

The structures appear in SMILES notation. Inconclusive results are not listed. The source made the active and inactive calls.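 The calls were made as follows, unless noted: active = inhibition above the screen-wide mean plus 3 SD, about 51%; inactive = the rest.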

Sequence of ATP-binding cassette sub-family B member 6 (Homo sapiens) (Q9NP58 whole entry, looked up): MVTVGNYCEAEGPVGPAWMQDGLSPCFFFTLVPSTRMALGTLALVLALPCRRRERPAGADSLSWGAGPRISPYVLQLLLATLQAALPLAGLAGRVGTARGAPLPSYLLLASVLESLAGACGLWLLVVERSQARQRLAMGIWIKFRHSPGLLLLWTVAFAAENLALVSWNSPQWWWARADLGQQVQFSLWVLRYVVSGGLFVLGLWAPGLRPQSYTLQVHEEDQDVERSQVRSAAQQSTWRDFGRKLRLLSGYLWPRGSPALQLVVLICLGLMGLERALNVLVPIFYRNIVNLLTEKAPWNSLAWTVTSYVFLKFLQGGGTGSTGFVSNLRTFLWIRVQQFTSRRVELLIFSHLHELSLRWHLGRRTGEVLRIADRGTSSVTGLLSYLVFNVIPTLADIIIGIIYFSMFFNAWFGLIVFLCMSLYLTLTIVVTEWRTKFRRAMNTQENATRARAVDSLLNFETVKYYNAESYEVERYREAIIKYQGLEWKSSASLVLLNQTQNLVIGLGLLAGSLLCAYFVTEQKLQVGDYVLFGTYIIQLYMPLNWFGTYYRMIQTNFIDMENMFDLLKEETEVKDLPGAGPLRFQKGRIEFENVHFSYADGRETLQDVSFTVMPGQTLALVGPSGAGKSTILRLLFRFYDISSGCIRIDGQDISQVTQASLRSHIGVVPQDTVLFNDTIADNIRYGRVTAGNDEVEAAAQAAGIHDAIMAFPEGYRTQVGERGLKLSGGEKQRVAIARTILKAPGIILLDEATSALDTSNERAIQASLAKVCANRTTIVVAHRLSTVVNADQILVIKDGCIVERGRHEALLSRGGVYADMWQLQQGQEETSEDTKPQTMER
Sequence of Beta-adrenergic receptor kinase 1 (Homo sapiens) (P25098 whole entry, looked up): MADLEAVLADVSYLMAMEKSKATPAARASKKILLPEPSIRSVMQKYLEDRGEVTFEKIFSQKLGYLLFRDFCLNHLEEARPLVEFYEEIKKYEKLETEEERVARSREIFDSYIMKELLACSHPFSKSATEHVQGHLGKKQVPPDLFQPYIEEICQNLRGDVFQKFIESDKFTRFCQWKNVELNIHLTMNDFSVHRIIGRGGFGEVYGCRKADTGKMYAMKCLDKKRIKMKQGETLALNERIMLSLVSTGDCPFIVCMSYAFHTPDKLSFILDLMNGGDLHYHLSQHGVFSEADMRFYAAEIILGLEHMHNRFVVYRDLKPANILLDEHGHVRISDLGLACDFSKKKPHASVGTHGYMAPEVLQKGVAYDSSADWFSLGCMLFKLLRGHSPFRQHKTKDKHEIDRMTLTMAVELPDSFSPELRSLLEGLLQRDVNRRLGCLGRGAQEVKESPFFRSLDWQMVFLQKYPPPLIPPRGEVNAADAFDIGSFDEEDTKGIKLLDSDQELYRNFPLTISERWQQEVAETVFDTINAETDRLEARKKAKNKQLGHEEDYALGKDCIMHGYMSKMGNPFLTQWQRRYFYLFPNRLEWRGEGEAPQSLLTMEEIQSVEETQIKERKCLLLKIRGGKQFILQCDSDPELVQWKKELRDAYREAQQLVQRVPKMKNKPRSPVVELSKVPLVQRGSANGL
Sequence of Beta-2 adrenergic receptor (Homo sapiens) (P07550 whole entry, looked up): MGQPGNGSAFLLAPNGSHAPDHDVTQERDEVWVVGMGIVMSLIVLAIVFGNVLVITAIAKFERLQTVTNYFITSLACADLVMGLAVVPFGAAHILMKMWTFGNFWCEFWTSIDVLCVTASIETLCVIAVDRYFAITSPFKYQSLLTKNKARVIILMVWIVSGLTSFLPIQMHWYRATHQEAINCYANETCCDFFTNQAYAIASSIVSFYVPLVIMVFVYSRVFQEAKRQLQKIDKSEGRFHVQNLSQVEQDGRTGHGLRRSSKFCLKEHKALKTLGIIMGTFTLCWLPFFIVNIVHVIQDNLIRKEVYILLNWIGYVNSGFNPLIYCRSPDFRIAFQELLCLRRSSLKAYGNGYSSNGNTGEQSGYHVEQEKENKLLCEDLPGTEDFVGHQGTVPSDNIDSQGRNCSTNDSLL
Sequence of AP-2 complex subunit beta (Homo sapiens) (P63010 whole entry, looked up, the tested form may be a part, one chain of several): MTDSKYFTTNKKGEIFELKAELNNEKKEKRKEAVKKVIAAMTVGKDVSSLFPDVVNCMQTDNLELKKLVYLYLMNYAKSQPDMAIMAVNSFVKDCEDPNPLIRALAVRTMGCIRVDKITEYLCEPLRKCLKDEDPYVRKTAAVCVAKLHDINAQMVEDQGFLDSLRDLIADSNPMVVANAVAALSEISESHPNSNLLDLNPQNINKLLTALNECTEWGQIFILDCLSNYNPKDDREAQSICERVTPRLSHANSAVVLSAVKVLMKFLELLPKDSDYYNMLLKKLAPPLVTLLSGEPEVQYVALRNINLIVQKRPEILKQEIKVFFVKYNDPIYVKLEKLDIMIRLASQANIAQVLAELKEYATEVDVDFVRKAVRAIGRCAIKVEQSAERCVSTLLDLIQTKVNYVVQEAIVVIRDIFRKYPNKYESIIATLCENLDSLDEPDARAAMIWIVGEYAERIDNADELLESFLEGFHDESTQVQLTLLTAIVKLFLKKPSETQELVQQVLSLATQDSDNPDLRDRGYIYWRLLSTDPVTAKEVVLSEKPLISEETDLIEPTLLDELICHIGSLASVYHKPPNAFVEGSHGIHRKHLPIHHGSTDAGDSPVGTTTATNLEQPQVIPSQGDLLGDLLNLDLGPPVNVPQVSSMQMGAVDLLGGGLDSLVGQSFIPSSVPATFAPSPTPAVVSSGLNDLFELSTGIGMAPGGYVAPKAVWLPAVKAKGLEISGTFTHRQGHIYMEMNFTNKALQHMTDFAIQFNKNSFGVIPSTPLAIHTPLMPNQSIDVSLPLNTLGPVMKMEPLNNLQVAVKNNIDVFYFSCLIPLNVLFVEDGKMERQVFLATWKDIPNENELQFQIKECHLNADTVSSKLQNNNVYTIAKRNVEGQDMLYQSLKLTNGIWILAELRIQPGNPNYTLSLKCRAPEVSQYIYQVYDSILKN
Sequence of Integrin beta-1 (Homo sapiens) + Integrin alpha-4 (Homo sapiens) (P05556 whole entry, looked up): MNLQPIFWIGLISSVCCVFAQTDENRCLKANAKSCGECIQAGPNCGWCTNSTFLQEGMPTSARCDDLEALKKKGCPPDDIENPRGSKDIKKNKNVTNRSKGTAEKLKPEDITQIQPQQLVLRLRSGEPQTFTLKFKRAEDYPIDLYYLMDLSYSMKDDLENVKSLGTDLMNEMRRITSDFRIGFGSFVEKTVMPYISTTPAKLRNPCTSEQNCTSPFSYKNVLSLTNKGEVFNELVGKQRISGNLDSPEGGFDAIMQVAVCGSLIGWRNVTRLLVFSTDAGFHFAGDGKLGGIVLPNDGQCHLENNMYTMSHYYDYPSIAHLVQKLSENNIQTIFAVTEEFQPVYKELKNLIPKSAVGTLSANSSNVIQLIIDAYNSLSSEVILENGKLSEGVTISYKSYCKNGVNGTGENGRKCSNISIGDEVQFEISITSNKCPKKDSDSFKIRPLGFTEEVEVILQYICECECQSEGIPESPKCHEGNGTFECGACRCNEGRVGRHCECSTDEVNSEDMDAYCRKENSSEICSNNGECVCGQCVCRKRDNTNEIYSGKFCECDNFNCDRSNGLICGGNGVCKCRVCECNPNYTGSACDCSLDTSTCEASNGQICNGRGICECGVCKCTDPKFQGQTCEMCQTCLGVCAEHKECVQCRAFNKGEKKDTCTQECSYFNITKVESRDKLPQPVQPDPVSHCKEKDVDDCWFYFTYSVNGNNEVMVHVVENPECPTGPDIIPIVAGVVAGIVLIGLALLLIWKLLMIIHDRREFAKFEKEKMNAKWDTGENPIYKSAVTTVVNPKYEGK
Sequence of Integrin beta-1 (Homo sapiens) + Integrin alpha-4 (Homo sapiens) (P13612 whole entry, looked up): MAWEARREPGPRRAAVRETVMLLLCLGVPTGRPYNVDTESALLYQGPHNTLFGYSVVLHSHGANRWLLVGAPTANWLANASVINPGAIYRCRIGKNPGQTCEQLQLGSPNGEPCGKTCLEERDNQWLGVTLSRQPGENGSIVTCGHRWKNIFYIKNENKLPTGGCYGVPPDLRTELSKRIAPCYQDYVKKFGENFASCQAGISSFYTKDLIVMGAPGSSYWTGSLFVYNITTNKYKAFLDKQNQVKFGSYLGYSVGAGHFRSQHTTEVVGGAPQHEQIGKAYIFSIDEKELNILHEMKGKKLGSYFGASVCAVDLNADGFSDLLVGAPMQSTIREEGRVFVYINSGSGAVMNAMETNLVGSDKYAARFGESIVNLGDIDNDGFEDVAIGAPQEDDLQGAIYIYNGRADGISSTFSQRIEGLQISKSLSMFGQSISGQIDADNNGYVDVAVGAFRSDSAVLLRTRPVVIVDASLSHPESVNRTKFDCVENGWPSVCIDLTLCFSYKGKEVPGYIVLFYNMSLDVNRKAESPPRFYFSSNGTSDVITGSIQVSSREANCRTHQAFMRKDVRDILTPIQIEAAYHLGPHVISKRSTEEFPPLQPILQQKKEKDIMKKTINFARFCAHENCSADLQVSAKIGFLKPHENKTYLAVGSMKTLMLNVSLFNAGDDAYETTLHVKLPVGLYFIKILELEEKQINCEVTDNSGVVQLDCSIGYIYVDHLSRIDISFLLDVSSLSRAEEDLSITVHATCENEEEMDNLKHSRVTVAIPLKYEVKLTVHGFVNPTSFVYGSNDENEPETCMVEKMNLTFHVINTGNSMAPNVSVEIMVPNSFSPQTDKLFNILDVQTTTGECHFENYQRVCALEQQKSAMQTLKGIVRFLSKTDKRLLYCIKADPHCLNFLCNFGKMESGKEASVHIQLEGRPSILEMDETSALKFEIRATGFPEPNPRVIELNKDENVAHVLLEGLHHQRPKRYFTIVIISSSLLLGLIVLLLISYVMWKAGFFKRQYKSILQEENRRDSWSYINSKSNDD

As to `COCCNC(=O)CSc1ccc(Cl)cc1`, in [1], the percent of DMSO control GFP was 104% (inactive). For the same compound, the GFP response vs DMSO is 106% (inactive) in assay [2] and 88.7% (inactive) in assay [4]. Also, in assay [3], the percent response of DMSO control was 105% (inactive). Further, in [5], the GFP response, % of DMSO is 103% (inactive). Also, in [6], the double positive events was found to be 62.8%. Besides, the vesicle binding response in assay [6] was 245% (inactive). Moreover, the values for the inhibition in [7], in assay [11] and in [15] were -0.45% (inactive), 7.8% (inactive) and 10% (inactive), respectively. Also, the superoxide response (% of plate) in assay [8] is 112% (inactive). In assay [9], the aptamer binding inhibition was 1% (inactive). The values for the response in assay [10] and in assay [12] were -6.87% (inactive) and -1.2% (inactive), respectively. The binding (% of control) in [13] is 92% (inactive). Further, the efflux inhibition (fraction of control) in [14] was 0.14 (inactive). Further, the differentiation response in assay [16] is -12.5% (inactive).
In the case of `CC(C)=CCC/C(C)=C/CC/C(C)=N/O`, the percent of DMSO control GFP in [1] is 97.4% (inactive). Also, the GFP response vs DMSO in assay [2] is 115% (inactive); in assay [4], 108% (inactive). Moreover, in assay [3], the percent response of DMSO control is 91% (inactive). Further, in assay [5], the GFP response, % of DMSO was 93.5% (inactive). This compound also returned a double positive events in assay [6] of 59.7%. The vesicle binding response in assay [6] is 199% (inactive). Also, the inhibition was 6.4% (inactive) in assay [7], -1.05% (inactive) in assay [11] and -63% (inactive) in [15]. Also, in assay [8], the superoxide response (% of plate) is 97.4% (inactive). In addition, the aptamer binding inhibition in assay [9] was 4% (inactive). The response in assay [10] is 3.47% (inactive); in assay [12], -1.49% (inactive). Further, in assay [13], the binding (% of control) was 103% (inactive). In addition, the efflux inhibition (fraction of control) in assay [14] is 0.08 (inactive). Besides, in assay [16], the differentiation response was -2.4% (inactive).
In the case of `CS(=O)(=O)Nc1ccc([N+](=O)[O-])cc1Oc1ccccc1`, in [1], the percent of DMSO control GFP is 95.5% (inactive). Besides, the values for the GFP response vs DMSO in [2] and in assay [4] were 97.6% (inactive) and 115% (inactive), respectively. Further, in assay [3], the percent response of DMSO control is 96.4% (inactive). For the same compound, in assay [5], the GFP response, % of DMSO was 115% (inactive). Moreover, the double positive events in assay [6] came out at 62.2%. For the same compound, the vesicle binding response in assay [6] is 188% (inactive). Besides, the inhibition is -8.78% (inactive) in assay [7], -2.11% (inactive) in assay [11] and 5% (inactive) in [15]. In addition, the superoxide response (% of plate) in assay [8] is 106% (inactive). In [9], the aptamer binding inhibition is 3% (inactive). Also, the response in assay [10] is -35% (inactive); in [12], 2.46% (inactive). In addition, the binding (% of control) in assay [13] was 106% (inactive). Moreover, in [14], the efflux inhibition (fraction of control) is -0.09 (inactive). The differentiation response in assay [16] is -8.93% (inactive).
Turning to `COc1cccc(NC(=O)C2CC(=O)OC23CCOC(C)(C)C3)c1` (stereo not drawn), in assay [1], the percent of DMSO control GFP was 93.7% (inactive). For the same compound, the results for the GFP response vs DMSO in [2] and in [4] were 137% (inactive) and 80.9% (inactive), respectively. The percent response of DMSO control in [3] is 95.2% (inactive). For the same compound, the GFP response, % of DMSO in assay [5] was 94.2% (inactive). The same compound returned a double positive events in assay [6] of 58.3%. In [6], the vesicle binding response was 24.9% (inactive). Besides, the values for the inhibition in assay [7], in [11] and in assay [15] were 19.1% (inactive), 0.76% (inactive) and 9% (inactive), respectively. Moreover, in [8], the superoxide response (% of plate) is 88.5% (inactive). Also, in assay [9], the aptamer binding inhibition was 2% (inactive). The response was -4.19% (inactive) in assay [10] and -0.08% (inactive) in assay [12]. In addition, the binding (% of control) in assay [13] is 101% (inactive). The efflux inhibition (fraction of control) in assay [14] was -0.13 (inactive). In [16], the differentiation response was -2.46% (inactive).

A word on the inhibition: it is the relative decrease from the control value, in per cent.
